From PubChem BioAssay

These molecules were tested against Calmodulin-1 (Homo sapiens) (UniProt P0DP23) (assay: CALM1 binders on microarrays, EGTA buffer, profiling panel, biochemical, small-molecule microarray, Cy5-labelled CALM1 (AID 1111;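 also: labelled calmodulin applied in Tris saline Tween buffer holding calcium plus EGTA and DTT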)). Settings: Cy5-CALM1 binding fluorescence, higher = more signal.

In order of falling composite z-score:
1. CCCCCCCCCCC(O)C1C=CC2C(=O)N(c3ccccc3)C(=O)C2N1Nc1ccc(C#N)cc1 (stereo not given)  2.48
2. COCCCNC(=O)[C@@]1(CCC(=O)OC(C)(C)C)N=C(c2ccc(OCCCO)cc2)O[C@H]1c1ccccc1N=[N+]=[N-]  2.01
3. C=CC[C@@]1(C(=O)NCCCOC)N=C(c2ccc(OCCCO)cc2)O[C@@H]1c1ccccc1  1.94
4. COC(=O)[C@]1(CCS(=O)(=O)c2ccccc2)N=C(c2ccc(OCCCO)cc2)O[C@@H]1c1ccccc1N=[N+]=[N-]  1.73
5. CC[C@@H]1C=C(C(=O)O)[C@H](c2ccccc2)N1S(=O)(=O)c1ccc(C)cc1  1.6
6. CC[C@@H]1C=C(C(=O)O)[C@H](c2ccc(C#N)cc2)N1S(=O)(=O)c1ccc(C)cc1  1.45
7. [N-]=[N+]=Nc1ccccc1C[C@]1(C(=O)NCC(O)CO)COC(c2ccc(OCCCO)cc2)=N1 (stereo not given in full)  1.32
8. COc1ccc([Si](C)(C)[C@@H]2[C@@H](CCO)O[C@]3(C(=O)N(Cc4cccc(NC(=O)[C@H](C)O)c4)c4ccccc43)[C@H]2C)cc1  0.953
9. [N-]=[N+]=NCc1ccccc1[C@@H]1OC(c2ccc(OCCCO)cc2)=N[C@]1(CCS(=O)(=O)c1ccccc1)C(=O)O  0.678
10. C=C(/C(=C/C[C@H](OC(=O)c1ccncc1)c1ccc(CO)o1)c1cnc2ccccc2c1)C(C)C  0.544
11. O=C1O[C@H](c2ccccc2)[C@H](c2ccccc2)N2[C@H]1[C@@H](C(=O)O)[C@]1(C(=O)Nc3ccc(C#CCCO)cc31)[C@H]2c1ccccc1OCCO  0.4
12. CCOC(=O)C[C@H]1[C@H](OC(=O)Cc2ccc3c(c2)OCO3)[C@@H](NC(=O)C2CCCCC2)c2cc(OCCCO)ccc2N1C(=O)c1ccccc1  0.379
13. CCOC(=O)C[C@H]1[C@H](OC(=O)c2ccc(-c3ccccc3)cc2)[C@@H](NC(=O)CC(C)C)c2cc(OCCCO)ccc2N1C(=O)c1ccc2ccccc2n1  0.326
14. O=C1C2C=CC(C(O)c3ccco3)N(Nc3ccccc3F)C2C(=O)N1c1ccccc1 (stereo not given)  0.175
15. O=C1C2C=CC(C(O)c3cccc(O)c3)N(Nc3ccc([N+](=O)[O-])cc3)C2C(=O)N1c1ccccc1 (stereo not given)  0.0968
16. CCCCC(CC)C(O)C1C=CC2C(=O)N(c3ccccc3)C(=O)C2N1Nc1ccccc1F (stereo not given)  0.0117
17. COCC(=C=CC[C@H](O)c1ccccc1OCCO)C[C@H](O)c1ccccn1  -0.0135
18. CCOC(=O)C[C@H]1[C@H](OC(=O)c2cc3ccccc3oc2=O)[C@@H](NC(=O)c2ccccc2)c2cc(OCCCO)ccc2N1C(=O)c1ccccc1  -0.0848
19. C=C(C(=O)CC[C@H](OC(=O)c1ccccc1-c1ccccc1C(=O)O)c1cccc(OCCO)c1)C(C)C  -0.119
20. CN(C)CCCCCCNC(=O)[C@@H]1C[C@@H]2C(=O)N3CCC[C@H]3C(=O)N2[C@@H]1c1cccc(OCCO)c1  -0.215
21. CCOC(=O)C[C@H]1[C@H](OC(=O)c2ccccc2-c2ccccc2)[C@@H](NC(=O)c2ccc3ccccc3n2)c2cc(OCCCO)ccc2N1C(=O)Cc1ccc(OC)cc1  -0.216
22. CCCCC(=C=CC[C@H](O)c1ccc(OCCO)cc1)CCO  -0.333
23. OCCCC1=CC(c2ccc(CN3CCCC3)cc2)N(Cc2cc3c(cc2Br)OCO3)CC1 (stereo not given)  -0.464
24. Oc1ccc2cc[n+](Cc3cc4c(cc3Br)OCO4)cc2c1  -0.489
25. CC(C)N1C(=O)C[C@@](C(=O)NC2CC2)(c2ccc([N+](=O)[O-])cc2)[C@H]1c1ccc(CO)cc1  -0.673

Each molecule was assayed against Calmodulin-1 (Homo sapiens) (UniProt P0DP23) (assay: calcium-bound CALM1 binders on microarrays, profiling panel, artefact control for SMM control-protein annotation, biochemical, small-molecule microarray, Cy5-labelled CALM1, plus calcium (AID 1112;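 also: score merges spot fluorescence with signal to noise from triplicate slides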)). Settings: Cy5-CALM1 binding fluorescence, higher = more signal.

In order of rising composite z-score:
1. CN(C)CCCCCCNC(=O)[C@@H]1C[C@@H]2C(=O)N3CCC[C@H]3C(=O)N2[C@@H]1c1cccc(OCCO)c1  -1.74
2. OCCCC1=CC(c2ccc(CN3CCCC3)cc2)N(Cc2cc3c(cc2Br)OCO3)CC1 (stereo not given)  -0.811
3. CCOC(=O)C[C@H]1[C@H](OC(=O)c2cc3ccccc3oc2=O)[C@@H](NC(=O)c2ccccc2)c2cc(OCCCO)ccc2N1C(=O)c1ccccc1  -0.782
4. CC(C)[Si](C#C[Si](C(C)C)(C(C)C)C(C)C)(O[C@H](c1ccccc1)c1cn(Cc2ccccc2)nn1)C(C)C  -0.774
5. CCOC(=O)C[C@H]1[C@H](OC(=O)c2ccc(-c3ccccc3)cc2)[C@@H](NC(=O)CC(C)C)c2cc(OCCCO)ccc2N1C(=O)c1ccc2ccccc2n1  -0.631
6. CC(C)N1C(=O)C[C@@](C(=O)NC2CC2)(c2ccc([N+](=O)[O-])cc2)[C@H]1c1ccc(CO)cc1  -0.606
7. [N-]=[N+]=Nc1ccccc1C[C@]1(C(=O)NCCN2CCOCC2)COC(c2ccc(OCCCO)cc2)=N1  -0.553
8. COCC(=C=CC[C@H](O)c1ccccc1OCCO)C[C@H](O)c1ccccn1  -0.411
9. C=C(C(=O)CC[C@H](OC(=O)c1ccccc1-c1ccccc1C(=O)O)c1cccc(OCCO)c1)C(C)C  -0.409
10. CCCCC(=C=CC[C@H](O)c1ccc(OCCO)cc1)CCO  -0.404
11. CCCCC(CC)C(O)C1C=CC2C(=O)N(c3ccccc3)C(=O)C2N1Nc1ccccc1F (stereo not given)  -0.264
12. [N-]=[N+]=Nc1ccccc1C[C@@]1(C(=O)N2CCOCC2)N=C(c2ccc(OCCCO)cc2)O[C@@H]1c1ccccc1  -0.258
13. CCOC(=O)C[C@H]1[C@H](OC(=O)c2ccccc2-c2ccccc2)[C@@H](NC(=O)c2ccc3ccccc3n2)c2cc(OCCCO)ccc2N1C(=O)Cc1ccc(OC)cc1  -0.224
14. COc1ccc([Si](C)(C)[C@@H]2[C@@H](CCO)O[C@]3(C(=O)N(Cc4cccc(NC(=O)[C@H](C)O)c4)c4ccccc43)[C@H]2C)cc1  -0.204
15. O=C1OCCC=C[C@H]2OC34C=CCN(Cn5nnc6ccccc65)C(=O)[C@H]3N(CCCO)C(=O)[C@@H]4C12 (stereo not given in full)  -0.0354
16. C=C(/C(=C/C[C@H](OC(=O)c1ccncc1)c1ccc(CO)o1)c1cnc2ccccc2c1)C(C)C  -0.0351
17. CC[C@@H]1C=C(C(=O)O)[C@H](c2ccc(C#N)cc2)N1S(=O)(=O)c1ccc(C)cc1  -0.0241
18. O=C1C2C=CC(C(O)c3ccco3)N(Nc3ccccc3F)C2C(=O)N1c1ccccc1 (stereo not given)  -0.0085
19. O=C1O[C@H](c2ccccc2)[C@H](c2ccccc2)N2[C@H]1[C@@H](C(=O)O)[C@]1(C(=O)Nc3ccc(C#CCCO)cc31)[C@H]2c1ccccc1OCCO  0.0772
20. [N-]=[N+]=NCc1ccccc1[C@@H]1OC(c2ccc(OCCCO)cc2)=N[C@]1(CCS(=O)(=O)c1ccccc1)C(=O)O  0.0892
21. O=C1C2C=CC(C(O)c3cccc(O)c3)N(Nc3ccc([N+](=O)[O-])cc3)C2C(=O)N1c1ccccc1 (stereo not given)  0.219
22. [N-]=[N+]=Nc1ccccc1C[C@]1(C(=O)NCC(O)CO)COC(c2ccc(OCCCO)cc2)=N1 (stereo not given in full)  0.37
23. CCOC(=O)C[C@H]1[C@H](OC(=O)Cc2ccc3c(c2)OCO3)[C@@H](NC(=O)C2CCCCC2)c2cc(OCCCO)ccc2N1C(=O)c1ccccc1  0.389
24. CC(C)N1C(=O)C[C@@](C(=O)O)(c2ccc([N+](=O)[O-])cc2)[C@H]1c1ccc(CO)cc1  0.432
25. Oc1ccc2cc[n+](Cc3cc4c(cc3Br)OCO4)cc2c1  0.446
26. COCCOC(=O)N1C(=O)[C@@]2(c3cc(C#CC4=CCCCC4)ccc31)[C@H](c1ccccc1OCCO)N1[C@H](c3ccccc3)[C@H](c3ccccc3)OC(=O)[C@H]1[C@@H]2C(=O)N1CCN(c2ncccn2)CC1  0.466
27. COc1ccc([Si](C)(C)[C@@H]2[C@@H](CCO)O[C@]3(C(=O)N(Cc4ccccc4)c4ccc(N5CCOC5=O)cc43)[C@H]2C)cc1  0.521
28. C=CC[C@@]1(C(=O)NCCCOC)N=C(c2ccc(OCCCO)cc2)O[C@@H]1c1ccccc1  0.626
29. O=C1O[C@@H](c2ccccc2)[C@@H](c2ccccc2)N2[C@@H](c3ccc(OCCO)cc3)[C@]3(C(=O)Nc4ccc(C#CC5=CCCCC5)cc43)[C@@H](C(=O)NC[C@H](O)c3ccccc3)[C@H]12  0.7
30. COC(=O)[C@]1(CCS(=O)(=O)c2ccccc2)N=C(c2ccc(OCCCO)cc2)O[C@@H]1c1ccccc1N=[N+]=[N-]  0.785
31. COCCCNC(=O)[C@@]1(CCC(=O)OC(C)(C)C)N=C(c2ccc(OCCCO)cc2)O[C@H]1c1ccccc1N=[N+]=[N-]  0.807
32. C=CCC(OC(C)=O)[C@@H]1[C@@H](N(Cc2ccc(-c3ccccc3)cc2)C(=O)c2ccc(-c3ccccc3)cc2)c2cc(OCCCO)ccc2N1C(=O)c1ccc2ccccc2c1 (stereo not given in full)  0.839
33. [N-]=[N+]=Nc1ccccc1C[C@]1(C(=O)O)COC(c2ccc(OCCCO)cc2)=N1  0.897
34. CC[C@@H]1C=C(C(=O)O)[C@H](c2ccccc2)N1S(=O)(=O)c1ccc(C)cc1  1.03
35. CCCCCCCCCCC(O)C1C=CC2C(=O)N(c3ccccc3)C(=O)C2N1Nc1ccc(C#N)cc1 (stereo not given)  1.19
